Data reported in PubChem BioAssay (NCI).
About 79,000 compounds went through this panel and 15% of them were active in at least one assay; those are over-represented in the sample as a whole. Active and inactive are the calls of the source. No stated cut-off is given here; in the data, active means growth inhibition above about 70%; inactive means the rest.

Key:
[1] = NCI Yeast Anticancer Drug Screen. Data for the rad52 strain (AID 147);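 further: 0% = growth of vehicle-treated control cultures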; conditions: S. cerevisiae rad52 mutant growth inhibition, hits give high values
Method in brief: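 Here a repair-compromised yeast strain receives each compound; its growth is then quantified and normalised to vehicle-only controls.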

[2] = NCI Yeast Anticancer Drug Screen. Data for the wt1 strain (AID 149);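 further: 0% = growth of vehicle-treated wt1 cultures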; conditions: S. cerevisiae wt1 strain (SPY 50644) growth inhibition, hits give high values
Method in brief: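 Measured: growth of wt1 yeast under compound versus vehicle treatment, reported as inhibition.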

[3] = NCI Yeast Anticancer Drug Screen. Data for the rad50EPP+ strain (AID 151);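 further: 0% = growth of vehicle-treated control cultures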; conditions: S. cerevisiae rad50 mutant strain, hits give high values
Method in brief: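 Read-out is yeast growth inhibition relative to vehicle; cells used were the rad50EPP+ strain.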

[4] = NCI Yeast Anticancer Drug Screen. Data for the mgt1 strain (AID 153); conditions: S. cerevisiae mgt1 mutant growth inhibition, hits give high values
Method in brief: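 Measured: inhibition of mgt1 yeast growth by compound, normalized to vehicle-treated cultures.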

[5] = NCI Yeast Anticancer Drug Screen. Data for the rad50 strain (AID 155);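 further: 0% = growth of vehicle-only cultures of the same strain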; conditions: S. cerevisiae rad50 strain growth inhibition, hits give high values
Method in brief: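 Growth of the mutant yeast was measured after compound exposure and referenced to vehicle-treated cultures.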

[6] = NCI Yeast Anticancer Drug Screen. Data for the mec2-1 strain (AID 157); conditions: S. cerevisiae mec2-1 strain, hits give high values
Method in brief: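 Using mec2-1 yeast: add compound, measure growth, express inhibition versus vehicle-treated cultures.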

[7] = NCI Yeast Anticancer Drug Screen. Data for the rad14 strain (AID 159);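 further: 0% = growth of vehicle-treated control cultures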; conditions: S. cerevisiae rad14 strain growth inhibition, hits give high values
Method in brief: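 Here, inhibition of yeast growth was measured after compound exposure, using a strain with a genetic defect in DNA damage repair and vehicle-treated cultures as the reference.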

[8] = NCI Yeast Anticancer Drug Screen. Data for the sgs1 mgt1 strain (AID 161);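 further: 0% = growth of cultures given vehicle only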; conditions: S. cerevisiae sgs1 mgt1 strain, hits give high values
Method in brief: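 Compounds are added to genetically altered yeast, and growth is compared with cultures given vehicle alone to give percent inhibition.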

[9] = NCI Yeast Anticancer Drug Screen. Data for the CLN2oe strain (AID 163);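 further: 0% = growth of vehicle-only control cultures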; conditions: S. cerevisiae CLN2oe strain, hits give high values
Method in brief: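 Whole-cell yeast growth assay. A strain engineered for altered cell-cycle control received compound, and inhibition relative to vehicle-treated cultures was recorded.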

[10] = NCI Yeast Anticancer Drug Screen. Data for the cln2 rad14 strain (AID 165);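 further: 0% = growth equal to vehicle treated cultures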; conditions: S. cerevisiae cln2 rad14 strain, hits give high values
Method in brief: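 Yeast strain cln2 rad14, bearing defects in cell cycle control and DNA repair, serves as the test system; values reflect growth inhibition compared with vehicle.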

[11] = NCI Yeast Anticancer Drug Screen. Data for the bub3 strain (AID 167); conditions: S. cerevisiae bub3 mutant strain, hits give high values
Method in brief: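 Whole-cell yeast assay. The mutant strain was incubated with compounds, and growth inhibition was determined by comparison with vehicle-treated cells.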

[12] = NCI Yeast Anticancer Drug Screen. Data for the wt2 strain (AID 169);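 further: 0% = growth of vehicle-treated yeast cultures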; conditions: S. cerevisiae wt2 strain growth inhibition, hits give high values
Method in brief: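 Treated yeast vs. vehicle-treated yeast: growth inhibition determined.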

[13] = NCI Yeast Anticancer Drug Screen. Data for the mlh1 strain (AID 171);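 further: 0% = growth of vehicle-treated control cultures of the same strain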; conditions: S. cerevisiae mlh1 strain growth inhibition, hits give high values
Method in brief: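 A yeast strain with a defined genetic lesion serves as the test organism. Cultures receive compound or vehicle, and growth is measured.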

[14] = NCI Yeast Anticancer Drug Screen. Data for the sgs1 strain (AID 173);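 further: 0% = growth of vehicle-only control cultures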; conditions: S. cerevisiae sgs1 mutant, hits give high values
Method in brief: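 A genetically defined yeast mutant is incubated with the test compound, and its growth is compared to that of the same strain given vehicle.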

[15] = NCI Yeast Anticancer Drug Screen. Data for the mlh1 rad18 strain (AID 175); conditions: S. cerevisiae mlh1 rad18 strain growth inhibition, hits give high values
Method in brief: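 Steps: expose repair-defective yeast to compound; measure growth; express inhibition against vehicle-treated controls.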

[16] = NCI Yeast Anticancer Drug Screen. Data for the rad18 strain (AID 177); conditions: S. cerevisiae rad18 mutant growth inhibition, hits give high values
Method in brief: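 Measured value is growth inhibition of a yeast strain bearing a DNA repair alteration, referenced to vehicle-treated cells.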

[17] = at 5.0 µM (retest, dose inferred, filed as 0.5)
[18] = at 50.0 µM (retest, dose inferred, filed as 5.0)

Measured: growth inhibition

CCC1(O)C(=O)OCc2c1cc1n(c2=O)Cc2cc3cc(Cl)ccc3nc2-1 (stereo unspecified)
inactive: [2]; at 1.2 µM 3% | [2]; at 3.7 µM 0% | [2]; at 11.0 µM 16% | [2]; at 33.0 µM 43% | [2]; at 100.0 µM 65% | [4]; at 1.2 µM 13% | [4]; at 3.7 µM 19% | [4]; at 11.0 µM 30% | [4]; at 33.0 µM 57% | [4]; at 100.0 µM 67% | [6]; at 1.2 µM 60% | [7]; at 1.2 µM 12% | [7]; at 3.7 µM 19% | [7]; at 11.0 µM 35% | [7]; at 33.0 µM 59% | [7]; at 100.0 µM 69% | [8]; [17] 62% | [8]; at 50.0 µM 40.2% | [9]; at 1.2 µM 6% | [9]; at 3.7 µM 14% | [9]; at 11.0 µM 33% | [9]; at 33.0 µM 47% | [9]; at 100.0 µM 59% | [10]; [17] 24% | [10]; [18] 48% | [10]; at 50.0 µM 45.9% | [11]; at 1.2 µM -6% | [11]; at 3.7 µM 6% | [11]; [17] -2% | [11]; at 11.0 µM 24% | [11]; at 33.0 µM 44% | [11]; [18] 31% | [11]; at 50.0 µM -5.7% | [11]; at 100.0 µM 62% | [12]; at 1.2 µM 4% | [12]; at 3.7 µM 19% | [12]; at 11.0 µM 20% | [12]; at 33.0 µM 31% | [12]; at 100.0 µM 47% | [13]; at 1.2 µM 3% | [13]; at 3.7 µM 8% | [13]; at 11.0 µM 36% | [13]; at 33.0 µM 65% | [14]; at 1.2 µM 31% | [14]; at 3.7 µM 46% | [14]; at 11.0 µM 69% | [15]; [17] 45% | [15]; [18] 60% | [15]; at 50.0 µM 52.5% | [16]; at 1.2 µM 14% | [16]; at 3.7 µM 14% | [16]; at 11.0 µM 34% | [16]; at 33.0 µM 64%
active: [1]; at 1.2 µM 94% | [1]; at 3.7 µM 95% | [1]; at 11.0 µM 95% | [1]; at 33.0 µM 95% | [1]; at 100.0 µM 92% | [3]; at 1.2 µM 92% | [3]; at 3.7 µM 93% | [3]; at 11.0 µM 94% | [3]; at 33.0 µM 92% | [3]; at 100.0 µM 88% | [5]; at 1.2 µM 96% | [5]; at 3.7 µM 94% | [5]; [17] 97% | [5]; at 11.0 µM 95% | [5]; at 33.0 µM 93% | [5]; [18] 92% | [5]; at 50.0 µM 93.7% | [5]; at 100.0 µM 78% | [6]; at 3.7 µM 88% | [6]; [17] 87% | [6]; at 11.0 µM 93% | [6]; at 33.0 µM 92% | [6]; [18] 88% | [6]; at 50.0 µM 92.7% | [6]; at 100.0 µM 89% | [8]; [18] 84% | [13]; at 100.0 µM 74% | [14]; at 33.0 µM 83% | [14]; at 100.0 µM 80% | [16]; at 100.0 µM 71%

COC(=O)C1c2cc3c(c(O)c2C(O)CC1(C)O)C(=O)c1c(O)cc2c(c1C3=O)OC1OC2(C)C(O)C(N(C)C)C1O (stereo unspecified)
active: [1]; at 33.0 µM 85% | [1]; at 100.0 µM 93% | [2]; at 100.0 µM 75% | [4]; at 100.0 µM 95% | [5]; at 11.0 µM 86% | [5]; at 33.0 µM 94% | [5]; at 50.0 µM 98% | [5]; at 100.0 µM 93% | [6]; at 33.0 µM 96% | [6]; [18] 92% | [6]; at 50.0 µM 95.3% | [6]; at 100.0 µM 94% | [7]; at 11.0 µM 79% | [7]; at 33.0 µM 97% | [7]; at 100.0 µM 92% | [8]; at 50.0 µM 98% | [9]; at 33.0 µM 73% | [9]; at 100.0 µM 89% | [10]; [18] 85% | [10]; at 50.0 µM 78.2% | [11]; at 33.0 µM 95% | [11]; [18] 97% | [11]; at 50.0 µM 90.9% | [11]; at 100.0 µM 93% | [12]; at 33.0 µM 80% | [12]; at 100.0 µM 93% | [13]; at 11.0 µM 70% | [13]; at 33.0 µM 96% | [13]; at 100.0 µM 94% | [14]; at 33.0 µM 71% | [14]; at 100.0 µM 87% | [15]; [18] 98% | [15]; at 50.0 µM 95.2% | [16]; at 11.0 µM 75% | [16]; at 33.0 µM 94% | [16]; at 100.0 µM 91%
inactive: [1]; at 1.2 µM 0% | [1]; at 3.7 µM 16% | [1]; at 11.0 µM 50% | [2]; at 1.2 µM 2% | [2]; at 3.7 µM 1% | [2]; at 11.0 µM 17% | [2]; at 33.0 µM 34% | [3]; at 1.2 µM -1% | [3]; at 3.7 µM 18% | [3]; at 11.0 µM 39% | [3]; at 33.0 µM 61% | [3]; at 100.0 µM 65% | [4]; at 1.2 µM -7% | [4]; at 3.7 µM 9% | [4]; at 11.0 µM 14% | [4]; at 33.0 µM 52% | [5]; at 1.2 µM 1% | [5]; at 3.7 µM 37% | [5]; [17] 24% | [5]; [18] 64% | [6]; at 1.2 µM -3% | [6]; at 3.7 µM 3% | [6]; [17] 12% | [6]; at 11.0 µM 37% | [7]; at 1.2 µM 0% | [7]; at 3.7 µM 16% | [8]; [17] -3% | [8]; [18] 15% | [9]; at 1.2 µM -7% | [9]; at 3.7 µM 1% | [9]; at 11.0 µM 31% | [10]; [17] 27% | [11]; at 1.2 µM -4% | [11]; at 3.7 µM 3% | [11]; [17] -26% | [11]; at 11.0 µM 55% | [12]; at 1.2 µM 0% | [12]; at 3.7 µM 5% | [12]; at 11.0 µM 28% | [13]; at 1.2 µM -4% | [13]; at 3.7 µM 18% | [14]; at 1.2 µM -1% | [14]; at 3.7 µM 9% | [14]; at 11.0 µM 40% | [15]; [17] 9% | [16]; at 1.2 µM 1% | [16]; at 3.7 µM 13%
